PubChem BioAssay AID488969 (Vanderbilt High Throughput Screening Facility, 2010)
Over roughly 110,000 compounds, “z-score” has its median near -0.1; the highest 2% begin near 2. Shown is part of a subset that was picked to be rich in the highest values. Calls of active or inactive are those of the source.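 How the source made its calls: active means z-score in the third read window above 3 or below -3; inactive means the rest.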

target: Metabotropic glutamate receptor 8 (Rattus norvegicus) (UniProt P70579); test: rat mGluR8 modulators via GIRK flux, primary screen, cell-based, thallium flux, HTS (AID 488969); conditions: HEK293 rat mGluR8, GIRK (G protein-gated inwardly rectifying potassium channel) thallium flux, FluoZin2; at 10 µM; stronger effect = higher value; submaximal glutamate (EC20) added with thallium
Sequence (P70579 whole entry, looked up): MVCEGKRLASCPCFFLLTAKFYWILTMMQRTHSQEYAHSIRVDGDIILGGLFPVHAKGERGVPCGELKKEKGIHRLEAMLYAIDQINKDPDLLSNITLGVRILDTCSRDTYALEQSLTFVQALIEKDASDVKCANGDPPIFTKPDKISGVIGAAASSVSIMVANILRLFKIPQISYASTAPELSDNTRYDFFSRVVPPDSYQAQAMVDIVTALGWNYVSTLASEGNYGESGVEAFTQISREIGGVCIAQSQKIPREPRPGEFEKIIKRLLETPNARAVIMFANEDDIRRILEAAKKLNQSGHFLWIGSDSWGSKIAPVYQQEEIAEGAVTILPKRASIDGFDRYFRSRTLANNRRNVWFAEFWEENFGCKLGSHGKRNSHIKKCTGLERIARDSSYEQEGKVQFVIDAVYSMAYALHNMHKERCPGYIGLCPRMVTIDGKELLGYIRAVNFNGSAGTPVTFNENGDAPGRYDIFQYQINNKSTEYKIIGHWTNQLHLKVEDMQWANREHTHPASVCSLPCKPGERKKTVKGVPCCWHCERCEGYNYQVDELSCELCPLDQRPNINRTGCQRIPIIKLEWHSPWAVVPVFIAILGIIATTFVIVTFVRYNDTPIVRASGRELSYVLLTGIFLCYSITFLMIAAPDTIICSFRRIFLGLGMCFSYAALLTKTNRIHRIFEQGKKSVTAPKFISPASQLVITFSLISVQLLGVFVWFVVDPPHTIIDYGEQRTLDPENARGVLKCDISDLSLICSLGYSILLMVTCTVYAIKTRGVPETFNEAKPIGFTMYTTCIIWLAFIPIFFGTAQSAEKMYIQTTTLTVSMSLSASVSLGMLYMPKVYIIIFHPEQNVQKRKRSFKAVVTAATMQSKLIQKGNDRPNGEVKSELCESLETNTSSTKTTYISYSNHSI

First: O=C1CC(SCc2nc3ccccc3[nH]2)C(=O)N1c1ccc(F)cc1 (centres undefined)
Second: c1coc(Cn2c(SCc3nc4ccccc4[nH]3)nnc2-c2cccs2)c1
The z-score of the first is higher: 0.0187 for the first, -0.59 for the second.

Going from Cc1cc(NC(=O)c2ccc(C)s2)n(-c2ccccc2)n1 to Cc1cc(NC(=O)COc2ccccc2)n(-c2ccccc2)n1, the z-score falls from 0.239 to -0.119.

Compared with O=C(COc1ccc(Cl)cc1Cl)Nc1ccccn1, CSc1ccccc1NC(=O)COc1ccc(Cl)cc1Cl is lower in z-score: 1.52 for the first, -0.15 for the second.

Going from Cc1cc(NC(=O)C(C)Oc2ccc(Cl)cc2Cl)n(-c2ccccc2)n1 (centres undefined) to Cc1cc(Nc2ccccc2)n(-c2ccccc2)n1, the z-score rises from -0.237 to 0.00239.

First: CC(=O)c1cnc(N(C)C)s1
Second: COC(=O)CNc1nc(OC)nc(N(C)C)n1
The z-score of the first is lower: 0.141 for the first, 0.391 for the second.

Compared with CN(Cc1ccccc1)C(=O)CN(C1CCCCC1)S(C)(=O)=O, Cc1cc(C(=O)N2CCC(Cc3ccccc3)CC2)ccc1[N+](=O)[O-] is lower in z-score: 0.423 for the first, -0.573 for the second.

Going from O=C(Nc1ccc(N2CCOCC2)cc1)C1CC1 to O=C(NN1CCOCC1)c1cc(-c2ccccc2)nc2ccccc12, the z-score falls from 0.35 to -0.494.

First: Cn1c(C(=O)NCc2ccccn2)cc2c(=O)n(C)c3ccccc3c21
Second: Cn1c(O)c(N=NC(=O)CNC(=O)c2ccco2)c2ccccc21
The z-score of the first is higher: 0.138 for the first, -0.2 for the second.

Going from COc1ccc(N(C(=O)Cc2cccs2)C(C(=O)NC2CCCCC2)c2cccn2C)cc1 (centres undefined) to O=C(Nc1ccccc1)C(Cc1cccs1)c1nn[nH]n1 (centres undefined), the z-score rises from -0.0427 to 0.0119.

Going from CCOc1ccc2c(c1)C(C)=CC(C)(C)N2C(=O)Nc1ccccc1F to CCN(C(=O)c1cc2ccccc2oc1=O)c1cccc(C)c1, the z-score rises from -0.0976 to 0.00276.

First: Cc1cc(OCc2nc(-c3cccs3)no2)cc(C)c1Cl
Second: CCn1c(-c2cccs2)nc2ccccc21
The z-score of the first is higher: 0.00195 for the first, -0.122 for the second.

Compared with COc1cc(CN2CCCC(C)C2)cc([N+](=O)[O-])c1O (centres undefined), O=C(c1ccccc1[N+](=O)[O-])N1CCC(Cc2ccccc2)CC1 is higher in z-score: -0.494 for the first, -0.0322 for the second.

Going from O=C(NN1CCOCC1)c1cc(-c2ccc(Br)cc2)nc2ccccc12 to CCc1ccc(-c2cc(C(=O)NN3CCOCC3)c3ccccc3n2)cc1, the z-score falls from 2.02 to -0.195.

First: C/C(N)=C(/C#N)C(=O)CSc1nnc(COc2ccccc2Cl)o1
Second: CCn1c(SCC(=O)N2CCC(C(N)=O)(N3CCCCC3)CC2)nnc1-c1ccccc1
The z-score of the first is lower: 0.832 for the first, 2.65 for the second.

Going from Cc1cc(/C=N/NC(N)=O)c(C)c(CO)c1 to COc1cc(C(=O)NCC(=O)N/N=C/c2cccs2)cc(OC)c1OC, the z-score falls from -0.0977 to -0.174.

Going from CCn1c(SCC(=O)N2CCCC2)nnc1-c1ccc(N)cc1 to CCn1c(SCC(=O)N2CCC(C(N)=O)(N3CCCCC3)CC2)nc2ccccc2c1=O, the z-score falls from 0.183 to -1.2.

First: Cn1nnc2cc(C(=O)NCc3ccco3)ccc21
Second: O=C(CN(Cc1ccco1)C(=O)c1ccc(Cl)cc1)Nc1ccc(Cl)c(Cl)c1
The z-score of the first is higher: 0.326 for the first, -0.0983 for the second.

First: CCOC(=O)NC(NC(=O)OCC)C(=O)c1ccccc1
Second: O=C(CCC(=O)OCc1ccc(Br)cc1)Nc1ccccc1
The z-score of the first is lower: -0.227 for the first, -0.0471 for the second.

First: CC(C)CCOP(=O)(c1ccccc1)c1ccccc1
Second: O=C(/C=C/Nc1ccccc1)c1ccccc1
The z-score of the first is lower: -2.77 for the first, 0.219 for the second.

Compared with CC(Nc1cc(N2CCCC2)ccc1[N+](=O)[O-])c1ccccc1 (centres undefined), O=C1CC(=C2c3ccccc3-c3ccccc32)C(=O)N1CCN1CCN(c2cccc(Cl)c2)CC1 is higher in z-score: -0.624 for the first, -0.0614 for the second.

Going from CCCn1c(O)c(CN2CCCCC2)c(C)c(C#N)c1=O to COCCn1c(CN2CCN(c3ccc(OC)cc3)CC2)nc2c1c(=O)n(C)c(=O)n2C, the z-score falls from -0.183 to -0.219.

Compared with Brc1ccc(N=C/C=C/C=C/Nc2ccc(Br)cc2)cc1, NC(=S)N=Nc1c(O)n(Cc2ccc(Br)cc2)c2ccccc12 is lower in z-score: 0.151 for the first, -0.0836 for the second.

Going from Fc1ccccc1CSc1nc2ncc(Br)cc2[nH]1 to NC(=S)N=Nc1c(O)n(Cc2ccc(F)cc2)c2ccccc12, the z-score rises from 1.26 to 1.76.

Going from CCC(NC(=O)NC1=NCCS1)(C(F)(F)F)C(F)(F)F to Cc1csc(NC(=O)C2CCCC2)n1, the z-score falls from 0.399 to 0.0786.

First: CCn1c(=N)c(C(N)=O)cc2c(=O)n3cccc(C)c3nc21
Second: C=CCn1c(=N)c(C(=O)OCC)cc2c(=O)n3cccc(C)c3nc21
The z-score of the first is lower: -1.13 for the first, -0.017 for the second.

Going from CCOCCCn1c(=N)c(C(N)=S)cc2c(=O)n3cccc(C)c3nc21 to Cc1ccc2c(c1)c(N=NC(N)=S)c(O)n2Cc1ccccc1, the z-score rises from 2 to 2.88.

First: CCn1c(O)c(N=NC(=O)CNC(=O)c2ccco2)c2ccccc21
Second: NC(=S)N=Nc1c(O)n(Cc2ccccc2)c2ccccc12
The z-score of the first is lower: -0.152 for the first, 0.17 for the second.

Compared with O=C(N=Nc1c(O)n(Cc2ccccc2)c2ccccc12)c1ccc(O)cc1, CC1(C)CC(=O)N(CC(=O)NCc2ccccc2)c2ccccc2S1(=O)=O is lower in z-score: -0.143 for the first, -0.409 for the second.

First: Cc1ccc(S(=O)(=O)/N=S(/C)c2ccccc2)cc1 (centres undefined)
Second: COc1cccc(NS(=O)(=O)c2ccc(NC(C)=O)cc2)c1
The z-score of the first is higher: 0.693 for the first, -0.261 for the second.

Compared with CCCOc1ccc(C2(C(=O)O)CCCC2)cc1, CC1(C)CC(=O)N(CC(=O)O)c2ccccc2S1(=O)=O is lower in z-score: 0.219 for the first, -0.22 for the second.

Going from Cc1cccc(/C=N/n2c(-c3ccncc3)n[nH]c2=S)c1 to Cc1cccc(-c2n[nH]c(=S)n2/N=C/c2ccc(C)o2)c1, the z-score rises from -0.531 to 0.433.

Going from c1csc(Cn2c(-c3cccs3)nc3ccccc32)c1 to CCNC(=O)CC1SC(=Nc2cccc(Cl)c2C)N(C)C1=O (centres undefined), the z-score rises from -1.65 to 0.271.

For Cc1cc(NC(=O)Nc2ccccc2)n(-c2ccccc2)n1, the z-score was 10.5 (active).
With O=C(COc1ccc(Cl)cc1Cl)Nc1noc2ccccc12 the z-score was 12.9 (active).
Cc1cc(NC(=O)COc2ccc(Cl)cc2Cl)n(-c2ccccc2)n1 was tested, and the z-score was 12.2 (active).
In the case of C(/C=C/C=C/Nc1ccccc1)=Nc1ccccc1, the z-score is reported as 16.2 (active).
With CCCn1c(O)c(N=NC(=O)c2ccco2)c2ccccc21 the z-score was 3.17 (active).
CCCCNC(=S)N=Nc1c(O)n(Cc2ccccc2)c2ccccc12 was tested, and the z-score was 3.24 (active).
In the case of CCN(CC)S(=O)(=O)c1cccc(-c2n[nH]c(=S)n2/N=C/c2ccc(C(=O)OC)cc2)c1, the z-score is reported as 3.19 (active).
C=CCn1c(-c2cccs2)nc2ccccc21 was tested, and the z-score was 3.14 (active).
In the case of Cc1cccc(C(=O)N2CCC(Cc3ccccc3)CC2)c1[N+](=O)[O-], the z-score is reported as 8.23 (active).
CCC(C)NC(=O)CN1C(=O)CC(C)(C)S(=O)(=O)c2ccccc21 (centres undefined) was tested, and the z-score was 4.26 (active).
